High-throughput results deposited in PubChem by The Scripps Research Institute Molecular Screening Center.
This is a sample that favours compounds with a hit; in the whole collection about 3.5% have one here.
MITF primary: human MITF inhibition, primary screen; AlphaScreen MITF homodimerization, bead proximity signal; AID 1259374; inhibition, % at 2.6 µM; actives 0.91% (n = 650,000); in the data active = inhibition above about 50%;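 note: 0% = vehicle wells with protein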
GPR151 ag: activates the human receptor GPR151. actives 1% (n = 650,000). AID 1508602. PathHunter beta-arrestin GPR151 cells, luminescence. activation, % at 11.2 µM. Q8TDV0; in the data active = activation above about 4.9%;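 note: 0% = median of compound wells and 100% = cells with positive control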
Target sequence (Q8TDV0 whole entry, looked up): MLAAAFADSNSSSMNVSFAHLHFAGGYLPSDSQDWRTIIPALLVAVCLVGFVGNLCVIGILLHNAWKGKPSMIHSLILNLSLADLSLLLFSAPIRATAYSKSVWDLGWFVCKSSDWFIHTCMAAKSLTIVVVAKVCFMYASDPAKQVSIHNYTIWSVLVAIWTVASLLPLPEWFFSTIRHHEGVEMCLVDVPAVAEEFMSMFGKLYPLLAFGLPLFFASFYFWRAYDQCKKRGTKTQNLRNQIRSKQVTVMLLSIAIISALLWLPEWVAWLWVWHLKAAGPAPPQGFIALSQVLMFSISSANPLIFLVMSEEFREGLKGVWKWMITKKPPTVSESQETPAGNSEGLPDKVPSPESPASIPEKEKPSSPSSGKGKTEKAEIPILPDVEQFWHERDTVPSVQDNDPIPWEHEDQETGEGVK
FBW7 act: activators of human E3 ligase FBW7. Q969H0. AlphaScreen FBW7–phospho-cyclin E peptide binding, activator screen. normalized activity (activation), % at 26.1 µM. actives 0.13% (n = 650,000). AID 1259310; in the data active = normalized activity above about 1.9%;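 note: purified mutant Fbw7 with reduced substrate affinity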
TEAD-YAP inh: TEAD-YAP interaction inhibition; HEK-TIYL cells, TEAD-Gal4/YAP UAS-luciferase luminescence; inhibition, % at 9.12 µM; actives 1.4% (n = 640,000); in the data active = inhibition above about 32%;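 note: 0% = median of test compound wells and 100% = reference inhibitor wells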
GPR151 conf act: human GPR151 activation, confirmation screen | shares compounds with GPR151 ag | GPR151 PathHunter beta-arrestin cells, luminescence, 90 min; % of EA-reagent control over plate median | activation, % at 11.2 µM | 6,700 tested, under 10 active | AID 1508609;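 active = mean percent activation across replicates above the confirmation screen cutoff of 4.91%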
GPR119 counter: activates human GPR119 in a GPR151 counter-screen; AID 1508611; activation, % at 11.2 µM; shares compounds with GPR151 ag; GPR119 PathHunter beta-arrestin cells, luminescence, 90 min; 0 = compound-well median, 100 = enzyme-acceptor control; actives 0.3% (n = 6,700);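 active = mean percent activation in the counterscreen above 29.09%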;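 note: counterscreen on off-target GPR119 to flag nonselective hits from the GPR151 activator screen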
An asterisk follows results filed as active; / = no result shown; ! = not confirmed by another sample.

SMILES	MITF primary	GPR151 ag	FBW7 act	TEAD-YAP inh	GPR151 conf act	GPR119 counter
Cc1ccsc1CCNc1c(-c2ccccc2)c(=O)c1=O	11.6	5.2*	0.1	9.2	0.8	10.4
COc1ccc(-c2nc3c[n+](CC(N)=O)ccn3c2Nc2ccccc2C)cc1	12.6	6.7*	0.0	-7.2	0.5	3.0
Cc1ccc(C(=O)CSc2nnc(-c3ccccc3N)n2C)cc1	-3.7	5.9*	0.0	-10.2	0.0	-7.1
Nc1cccc(-c2ncc(C(=O)NCCc3ccc(O)cc3)s2)c1	0.2	5.5*	-0.1	14.0	0.3	-0.8
CCc1ccc(Nc2nc(N3CCCC3)nc(N3CCCC3)n2)cc1	-3.9	4.9*	-0.5	-4.0	1.6	6.6
Cc1cc(C)cc(C(=O)Nc2ccc([N+](=O)[O-])cc2C)c1	-6.4	8.9*	-0.2	1.8	-0.2	-3.2
CC(C)(C)NS(=O)(=O)c1ccc2nc(NC(=O)c3cccnc3)sc2c1	-4.7	6.2*	-0.1	-5.0	0.9	12.8
O=C(CCc1ccccc1)Nc1cc(Cl)ccc1Cl	5.8	-0.9	0.2	-7.5	/	/
NC(=O)C1(N2CCCCC2)CCN(C(=O)Nc2ccc(F)cc2F)CC1	3.4	5.9*	0.0	-3.0	0.8	4.6
COc1cccc2cc(-c3ccc4c(c3)OCO4)c(=O)oc12	-10.7	5.2*	-0.3	-51.8	-1.2	-11.7
Cc1ccc(-c2cn3c(n2)sc2cc(C(=O)O)ccc23)cc1	7.0	0.1	0.1	-56.5	/	/
CCc1cc2c(cc3c(=O)n(CC(=O)NCc4ccccc4Br)ncn32)s1	-8.0	6.4*	0.5	5.6	2.6	11.4
Cc1cccc(NC(=O)COc2ccc(Cl)cc2Cl)c1	-4.5	-0.9	-0.1	-23.9	/	/
Cn1c(=O)c2ccccc2n(C)c1=S	5.3	5.6*	0.5	1.1	-0.8	-4.5
c1cncc(CNc2ccn3ncc(-c4cccc5cccnc45)c3n2)c1	13.8	0.2	0.1	-1.0	/	/
O=C(CCl)Nc1ncc(Cc2ccccc2)s1	-10.8	-0.3	0.9	-4.0	/	/
Cc1cccc(C(=O)Nc2ccc(C(=O)Nc3c(Cl)cccc3Cl)cc2)c1	1.1	0.4	0.0	-3.4	/	/
Cc1ccc(-c2c(Nc3ccc(Cl)cc3)c(=O)c2=O)cc1	3.4	5.0*	0.0	-2.6	1.9	7.8
CCOC(=O)C1C(=O)NC(SCC(=O)Nc2ccc(Br)cc2)=C(C#N)C1c1ccccc1OCC (stereo not drawn)	-11.0	8.5*	-0.1	-5.5	-0.1	11.1
CC(=O)c1cc(C#N)c(SCc2ccccc2F)nc1C	4.8	0.0	1.1	-27.4	/	/
COc1ccc(-c2nc(-c3cc(OC)c(OC)c(OC)c3)no2)cc1OC	12.6	-0.6	0.1	5.8	/	/
Clc1ccc(C2C3=C(Nc4ncnn42)c2ccccc2CCC3)cc1 (stereo not drawn)	-3.5	6.0*	-0.2	-5.7	0.4	3.8
CCCN(CCC)CCCNC(=O)c1nn(-c2ccc(OCC)cc2)c(=O)c2ccccc12	3.3	8.8*	-0.1	-3.5	1.2	7.6
CCOC(=O)c1sc(NC(=O)c2ccc(S(=O)(=O)N3CCN(C(=O)OCC)CC3)cc2)nc1-c1ccccc1	0.4	3.9	-0.1	8.0	/	/
CCOC(=O)C(C)Oc1cccc2c(=O)n(CC(N)=O)ccc12 (stereo not drawn)	17.4	0.0	0.1	-14.1	/	/
SMILES	MITF primary	GPR151 ag	FBW7 act	TEAD-YAP inh	GPR151 conf act	GPR119 counter
COc1ccc(-c2nnc(SCC(=O)Nc3ccc(F)c(Cl)c3)o2)cc1	-3.8	5.0*	-0.1	-45.9	0.1	-7.9
NC(=NCCC[C@H](N)C(=O)O)NO	-5.0	5.5*	-0.1	-3.5	-0.4	-8.6
CCOC(=O)c1c(NC(=O)CSc2n[nH]c(-c3ccccc3)n2)sc(C(C)=O)c1C	6.1	1.9	-0.1	4.2	/	/
Cc1ccc(N2CC(NC(=O)Nc3ccc(S(N)(=O)=O)cc3)CC2=O)cc1 (stereo not drawn)	8.4	2.3	0.1	0.4	/	/
O=C(NCC1CCCO1)c1cc(=O)[nH]c2ccc(Br)cc12 (stereo not drawn)	11.7	6.7*	0.1	2.2	-1.2	-14.7
CN1CCN(c2cc(N3CCN(CCC#N)CC3)c([N+](=O)[O-])cc2F)CC1	4.8	0.3	-0.1	8.6	/	/
Cc1nc2c(-c3ccccc3)c(C)nn2c(C)c1CCC(=O)NCCN1CCOCC1	-3.6	7.6*	0.1	0.9	-0.7	-7.4
